Results on 1 sequence are retold here after paper PMC7862700, “An all-to-all approach to the identification of sequence-specific readers for epigenetic DNA modifications on cytosine”.

Experiment in all cases: DAPPL (digital affinity profiling via proximity ligation, sequencing); 10 mM Tris-HCl pH 7.5, 50 mM NaCl, 1 mM DTT, 4% glycerol, room temperature, 30 min; GST-TFs on glutathione beads, 16-mer random dsDNA library, 0.1% formaldehyde crosslink after washing; high values mean tight binding
For experiment [1], the target named is T1, FLI1 (Homo sapiens, UniProt Q01543 1-452).
T1 sequence: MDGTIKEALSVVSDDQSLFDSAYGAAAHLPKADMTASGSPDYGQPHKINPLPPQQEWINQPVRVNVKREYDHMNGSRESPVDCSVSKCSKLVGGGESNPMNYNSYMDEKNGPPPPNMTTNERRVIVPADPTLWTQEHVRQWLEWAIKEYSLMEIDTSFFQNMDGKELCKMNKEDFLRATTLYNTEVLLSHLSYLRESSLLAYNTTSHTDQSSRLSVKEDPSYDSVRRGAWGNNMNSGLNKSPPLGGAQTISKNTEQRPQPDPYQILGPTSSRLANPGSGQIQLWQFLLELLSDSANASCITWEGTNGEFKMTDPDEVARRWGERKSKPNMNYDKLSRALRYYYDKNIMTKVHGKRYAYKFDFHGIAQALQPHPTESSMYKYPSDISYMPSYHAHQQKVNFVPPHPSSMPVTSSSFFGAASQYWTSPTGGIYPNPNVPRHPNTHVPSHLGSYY
To be noted: protein: recombinant; tags: N-terminal GST; dsDNA, one strand shown. An outline of the steps:
(§1)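 Yeast served to express human transcription factors as GST fusions, which were then captured on glutathione beads and labelled with DNA barcodes. Pooled with a tag-only sample, they were incubated with 200 nmole of a 16-mer random double-stranded DNA library for 30 min at room temperature in Tris/NaCl/DTT/glycerol buffer, washed, crosslinked with 0.1% formaldehyde, ligated by proximity, amplified by PCR and sequenced. Dividing each hexamer's read frequency for a factor by its frequency for the tag-only sample gives the binding signal.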

The target of experiment [2] is T2, ELK1 (Homo sapiens, UniProt P19419 1-428).
T2 sequence: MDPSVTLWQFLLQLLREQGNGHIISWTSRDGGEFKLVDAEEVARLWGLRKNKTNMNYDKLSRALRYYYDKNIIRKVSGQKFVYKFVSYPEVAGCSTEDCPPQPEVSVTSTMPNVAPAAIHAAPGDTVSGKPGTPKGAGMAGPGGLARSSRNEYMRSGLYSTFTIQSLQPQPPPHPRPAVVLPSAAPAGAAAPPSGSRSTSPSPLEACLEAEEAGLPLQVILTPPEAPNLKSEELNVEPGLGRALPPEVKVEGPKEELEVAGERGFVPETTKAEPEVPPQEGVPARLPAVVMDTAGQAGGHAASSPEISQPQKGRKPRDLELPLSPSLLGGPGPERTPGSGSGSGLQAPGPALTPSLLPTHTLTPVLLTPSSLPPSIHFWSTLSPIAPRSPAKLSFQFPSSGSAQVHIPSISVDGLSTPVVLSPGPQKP
To be noted: protein: recombinant; tags: N-terminal GST; dsDNA, one strand shown. Put shortly:
as §1

Experiment [3] has as its target T3, GABPA (Homo sapiens, UniProt Q06546 1-454).
T3 sequence: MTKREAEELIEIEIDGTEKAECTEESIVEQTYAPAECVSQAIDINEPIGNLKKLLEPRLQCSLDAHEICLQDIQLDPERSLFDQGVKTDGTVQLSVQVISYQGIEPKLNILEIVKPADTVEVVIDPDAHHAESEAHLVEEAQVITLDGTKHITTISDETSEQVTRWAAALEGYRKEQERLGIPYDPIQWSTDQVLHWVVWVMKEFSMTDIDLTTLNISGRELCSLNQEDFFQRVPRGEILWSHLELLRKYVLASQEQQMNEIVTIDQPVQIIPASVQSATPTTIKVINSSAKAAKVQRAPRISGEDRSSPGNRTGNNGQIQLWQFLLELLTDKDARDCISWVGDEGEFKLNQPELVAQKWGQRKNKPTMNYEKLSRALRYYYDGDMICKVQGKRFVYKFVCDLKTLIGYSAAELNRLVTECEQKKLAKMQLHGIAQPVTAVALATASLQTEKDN
To be noted: protein: recombinant; tags: N-terminal GST; dsDNA, one strand shown. Put shortly:
as §1

Experiment [4] has as its target T4, ERG (Homo sapiens, UniProt P11308 1-479).
T4 sequence: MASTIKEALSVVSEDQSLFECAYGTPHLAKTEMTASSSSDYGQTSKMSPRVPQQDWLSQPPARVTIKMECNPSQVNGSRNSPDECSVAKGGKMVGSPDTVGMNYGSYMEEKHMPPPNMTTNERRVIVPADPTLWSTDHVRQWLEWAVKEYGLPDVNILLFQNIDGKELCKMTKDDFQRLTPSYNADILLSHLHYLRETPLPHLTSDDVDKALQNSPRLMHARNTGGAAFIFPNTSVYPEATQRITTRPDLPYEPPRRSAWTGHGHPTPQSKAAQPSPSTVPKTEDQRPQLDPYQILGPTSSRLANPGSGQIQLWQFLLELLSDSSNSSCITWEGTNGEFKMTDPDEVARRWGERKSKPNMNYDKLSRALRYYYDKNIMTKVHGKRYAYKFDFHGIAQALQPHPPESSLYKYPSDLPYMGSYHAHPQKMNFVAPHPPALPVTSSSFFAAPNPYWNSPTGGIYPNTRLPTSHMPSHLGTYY
To be noted: protein: recombinant; tags: N-terminal GST; dsDNA, one strand shown. Put shortly: as §1

Experiment [5] has as its target ELF1 (Homo sapiens, UniProt P32519 1-619). Conditions: protein: recombinant; tags: N-terminal GST; dsDNA, one strand shown. Put shortly:
as §1

For experiment [6], the target named is T5, EHF (Homo sapiens, UniProt Q9NZC4 1-300).
T5 sequence: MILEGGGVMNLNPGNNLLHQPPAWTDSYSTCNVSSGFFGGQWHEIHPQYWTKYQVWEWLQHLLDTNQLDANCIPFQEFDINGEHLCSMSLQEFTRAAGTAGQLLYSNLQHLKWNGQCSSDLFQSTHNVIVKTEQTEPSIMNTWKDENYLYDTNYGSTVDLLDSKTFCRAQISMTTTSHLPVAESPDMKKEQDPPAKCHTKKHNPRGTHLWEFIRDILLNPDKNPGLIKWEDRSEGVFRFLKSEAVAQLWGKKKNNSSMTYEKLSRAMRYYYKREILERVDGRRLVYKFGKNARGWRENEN
Conditions: protein: recombinant; tags: N-terminal GST; dsDNA, one strand shown. An outline of the steps:
as §1

In experiment [7] the target is SPI1 (Homo sapiens, UniProt P17947 1-270). Conditions: protein: recombinant; tags: N-terminal GST; dsDNA, one strand shown. Put shortly: as §1
The target in experiment [8] is SPIB (Homo sapiens, UniProt Q01892 1-262). Conditions: protein: recombinant; tags: N-terminal GST; dsDNA, one strand shown. Put shortly:
as §1

The target in experiment [9] is T6, ELK3 (Homo sapiens, UniProt P41970 1-407).
T6 sequence: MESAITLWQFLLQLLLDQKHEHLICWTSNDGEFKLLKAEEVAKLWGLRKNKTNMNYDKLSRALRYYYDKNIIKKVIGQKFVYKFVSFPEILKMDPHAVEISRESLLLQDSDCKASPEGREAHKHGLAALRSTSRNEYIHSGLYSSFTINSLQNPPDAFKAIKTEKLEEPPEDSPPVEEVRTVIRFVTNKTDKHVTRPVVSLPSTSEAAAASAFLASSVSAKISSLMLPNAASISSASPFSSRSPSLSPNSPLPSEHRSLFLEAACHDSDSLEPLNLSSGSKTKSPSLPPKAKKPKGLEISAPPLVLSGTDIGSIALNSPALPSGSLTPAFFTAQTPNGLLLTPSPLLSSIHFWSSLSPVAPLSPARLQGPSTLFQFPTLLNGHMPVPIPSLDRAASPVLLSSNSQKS
To be noted: protein: recombinant; tags: N-terminal GST; dsDNA, one strand shown. Put shortly: as §1

Experiment [10] concerns the target T7, FEV (Homo sapiens, UniProt Q99581 1-238).
T7 sequence: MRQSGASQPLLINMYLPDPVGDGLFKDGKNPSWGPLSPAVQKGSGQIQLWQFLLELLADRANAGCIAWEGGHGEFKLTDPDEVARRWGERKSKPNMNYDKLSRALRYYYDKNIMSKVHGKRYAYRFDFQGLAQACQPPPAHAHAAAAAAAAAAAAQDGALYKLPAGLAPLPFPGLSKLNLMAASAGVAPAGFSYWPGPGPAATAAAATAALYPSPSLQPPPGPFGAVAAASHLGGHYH
Conditions: protein: recombinant; tags: N-terminal GST; dsDNA, one strand shown. An outline of the steps:
as §1

Experiment [11] addresses ETV5 (Homo sapiens, UniProt P41161 1-510). To be noted: protein: recombinant; tags: N-terminal GST; dsDNA, one strand shown. An outline of the steps:
as §1

Experiment [12] concerns the target HSF1 (Homo sapiens, UniProt Q00613 1-529). Conditions: protein: recombinant; tags: N-terminal GST; chain copies: 3; dsDNA, one strand shown. Put shortly:
as §1

In experiment [13] the target is T8, SPIC (Homo sapiens, UniProt Q8N5J4 1-248).
T8 sequence: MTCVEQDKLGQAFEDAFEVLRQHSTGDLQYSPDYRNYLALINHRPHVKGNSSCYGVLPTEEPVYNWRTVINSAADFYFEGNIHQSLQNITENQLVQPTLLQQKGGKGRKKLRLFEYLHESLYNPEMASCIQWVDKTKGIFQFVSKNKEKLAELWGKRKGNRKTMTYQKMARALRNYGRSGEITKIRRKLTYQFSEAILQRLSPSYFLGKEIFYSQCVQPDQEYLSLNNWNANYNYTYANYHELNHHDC
Conditions: protein: recombinant; tags: N-terminal GST; dsDNA, one strand shown. An outline of the steps: as §1

Experiment [14] concerns the target ELF4 (Homo sapiens, UniProt Q99607 1-663). Conditions: protein: recombinant; tags: N-terminal GST; dsDNA, one strand shown. Put shortly:
as §1

Experiment [15] deals with T9, ELK4 (Homo sapiens, UniProt P28324-2 1-405).
T9 sequence: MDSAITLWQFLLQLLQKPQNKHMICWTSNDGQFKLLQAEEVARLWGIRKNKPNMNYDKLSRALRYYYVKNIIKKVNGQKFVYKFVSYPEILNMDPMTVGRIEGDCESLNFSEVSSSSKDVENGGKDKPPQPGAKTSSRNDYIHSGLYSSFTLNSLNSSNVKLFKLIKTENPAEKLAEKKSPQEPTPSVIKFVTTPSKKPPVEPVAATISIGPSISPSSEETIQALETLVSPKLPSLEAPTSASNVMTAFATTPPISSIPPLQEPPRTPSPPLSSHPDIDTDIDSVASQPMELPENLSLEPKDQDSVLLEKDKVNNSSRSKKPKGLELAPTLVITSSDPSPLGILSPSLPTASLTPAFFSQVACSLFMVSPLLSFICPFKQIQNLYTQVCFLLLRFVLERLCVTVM
Conditions: protein: recombinant; tags: N-terminal GST; dsDNA, one strand shown. Put shortly: as §1

Experiment [16] deals with T10, ETV2 (Homo sapiens, UniProt O00321 1-342).
T10 sequence: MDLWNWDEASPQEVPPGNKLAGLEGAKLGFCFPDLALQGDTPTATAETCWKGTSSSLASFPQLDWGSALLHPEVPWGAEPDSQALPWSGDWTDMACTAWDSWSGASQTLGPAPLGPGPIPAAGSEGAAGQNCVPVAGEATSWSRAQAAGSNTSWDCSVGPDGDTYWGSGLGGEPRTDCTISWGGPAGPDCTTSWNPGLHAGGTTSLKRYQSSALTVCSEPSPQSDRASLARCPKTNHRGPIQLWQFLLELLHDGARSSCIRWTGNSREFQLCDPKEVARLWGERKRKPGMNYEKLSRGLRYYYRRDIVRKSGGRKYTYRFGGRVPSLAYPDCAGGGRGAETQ
Conditions: protein: recombinant; tags: N-terminal GST; dsDNA, one strand shown. Put shortly: as §1

Experiment [17] deals with T11, ELF3 (Homo sapiens, UniProt P78545 1-371).
T11 sequence: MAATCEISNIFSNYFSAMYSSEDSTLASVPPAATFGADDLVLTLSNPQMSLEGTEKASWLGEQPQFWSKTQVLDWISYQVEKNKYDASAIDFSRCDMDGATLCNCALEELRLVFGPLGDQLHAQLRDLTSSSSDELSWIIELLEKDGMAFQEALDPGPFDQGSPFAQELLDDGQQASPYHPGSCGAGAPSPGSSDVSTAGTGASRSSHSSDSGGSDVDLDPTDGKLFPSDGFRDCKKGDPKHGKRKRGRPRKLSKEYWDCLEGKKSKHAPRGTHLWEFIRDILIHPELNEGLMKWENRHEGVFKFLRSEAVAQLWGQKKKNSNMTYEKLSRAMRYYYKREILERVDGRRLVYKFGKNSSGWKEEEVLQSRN
To be noted: protein: recombinant; tags: N-terminal GST; dsDNA, one strand shown. An outline of the steps: as §1

Experiment [18] addresses CRX (Homo sapiens, UniProt O43186 1-299). Conditions: protein: recombinant; tags: N-terminal GST; dsDNA, one strand shown. Put shortly:
as §1

Experiment [19] has as its target ETV1 (Homo sapiens, UniProt P50549 1-477). To be noted: protein: recombinant; tags: N-terminal GST; dsDNA, one strand shown. Put shortly:
as §1

Chain of ETV5 (P41161 whole entry): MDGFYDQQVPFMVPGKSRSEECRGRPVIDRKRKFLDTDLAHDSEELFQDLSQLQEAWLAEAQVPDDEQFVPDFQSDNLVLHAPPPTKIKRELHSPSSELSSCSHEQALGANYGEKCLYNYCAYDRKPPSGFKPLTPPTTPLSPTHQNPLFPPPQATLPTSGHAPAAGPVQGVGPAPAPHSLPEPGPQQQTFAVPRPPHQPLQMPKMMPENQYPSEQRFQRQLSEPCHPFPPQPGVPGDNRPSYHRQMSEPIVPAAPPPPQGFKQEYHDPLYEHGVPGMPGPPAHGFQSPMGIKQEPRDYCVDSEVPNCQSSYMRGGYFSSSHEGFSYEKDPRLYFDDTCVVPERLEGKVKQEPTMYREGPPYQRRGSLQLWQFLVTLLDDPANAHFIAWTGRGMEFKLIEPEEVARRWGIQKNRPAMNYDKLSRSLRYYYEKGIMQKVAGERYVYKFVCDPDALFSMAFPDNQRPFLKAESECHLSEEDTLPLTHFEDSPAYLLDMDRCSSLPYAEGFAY
Chain of CRX (O43186 whole entry): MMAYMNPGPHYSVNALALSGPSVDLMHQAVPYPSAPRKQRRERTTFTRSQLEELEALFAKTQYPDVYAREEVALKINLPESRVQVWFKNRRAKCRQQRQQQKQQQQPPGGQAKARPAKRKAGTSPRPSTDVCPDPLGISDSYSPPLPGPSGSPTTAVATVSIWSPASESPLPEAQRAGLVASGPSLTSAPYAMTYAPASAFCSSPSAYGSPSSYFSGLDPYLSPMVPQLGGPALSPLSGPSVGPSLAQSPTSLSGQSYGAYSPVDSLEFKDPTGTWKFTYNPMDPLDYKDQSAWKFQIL
Chain of SPIB (Q01892 whole entry): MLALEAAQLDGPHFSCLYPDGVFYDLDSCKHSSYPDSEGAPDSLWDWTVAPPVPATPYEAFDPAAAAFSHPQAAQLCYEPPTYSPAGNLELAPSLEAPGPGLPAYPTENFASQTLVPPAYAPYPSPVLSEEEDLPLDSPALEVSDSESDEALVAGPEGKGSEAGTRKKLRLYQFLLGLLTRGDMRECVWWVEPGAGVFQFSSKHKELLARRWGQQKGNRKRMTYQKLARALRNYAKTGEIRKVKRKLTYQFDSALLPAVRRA
Chain of HSF1 (Q00613 whole entry): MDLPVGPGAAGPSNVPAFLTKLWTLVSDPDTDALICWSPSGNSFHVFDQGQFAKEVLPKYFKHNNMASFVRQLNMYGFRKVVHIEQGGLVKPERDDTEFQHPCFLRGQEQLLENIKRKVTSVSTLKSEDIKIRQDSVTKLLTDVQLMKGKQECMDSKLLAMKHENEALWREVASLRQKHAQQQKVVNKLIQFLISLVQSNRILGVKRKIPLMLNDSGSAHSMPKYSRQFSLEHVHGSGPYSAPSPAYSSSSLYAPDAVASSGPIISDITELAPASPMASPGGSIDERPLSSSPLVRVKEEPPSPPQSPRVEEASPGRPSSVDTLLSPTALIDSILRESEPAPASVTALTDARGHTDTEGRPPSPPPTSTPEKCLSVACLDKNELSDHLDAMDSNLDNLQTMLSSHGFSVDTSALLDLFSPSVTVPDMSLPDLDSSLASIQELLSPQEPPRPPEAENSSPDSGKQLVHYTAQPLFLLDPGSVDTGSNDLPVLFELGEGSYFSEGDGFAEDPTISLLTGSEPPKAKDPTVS
Chain of ETV1 (P50549 whole entry): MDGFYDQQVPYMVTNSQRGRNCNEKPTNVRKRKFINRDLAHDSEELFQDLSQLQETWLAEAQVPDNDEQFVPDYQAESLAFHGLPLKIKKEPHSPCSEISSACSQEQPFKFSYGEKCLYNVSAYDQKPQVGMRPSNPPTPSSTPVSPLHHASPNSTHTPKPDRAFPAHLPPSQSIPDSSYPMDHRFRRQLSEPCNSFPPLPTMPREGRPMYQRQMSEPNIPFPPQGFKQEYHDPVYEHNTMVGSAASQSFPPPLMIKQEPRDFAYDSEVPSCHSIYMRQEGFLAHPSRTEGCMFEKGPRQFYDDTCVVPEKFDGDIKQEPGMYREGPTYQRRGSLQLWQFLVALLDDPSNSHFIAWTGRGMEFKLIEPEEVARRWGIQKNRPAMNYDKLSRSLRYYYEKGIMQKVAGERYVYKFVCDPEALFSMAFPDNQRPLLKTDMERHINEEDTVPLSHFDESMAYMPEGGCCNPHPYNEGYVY
Chain of ELF4 (Q99607 whole entry): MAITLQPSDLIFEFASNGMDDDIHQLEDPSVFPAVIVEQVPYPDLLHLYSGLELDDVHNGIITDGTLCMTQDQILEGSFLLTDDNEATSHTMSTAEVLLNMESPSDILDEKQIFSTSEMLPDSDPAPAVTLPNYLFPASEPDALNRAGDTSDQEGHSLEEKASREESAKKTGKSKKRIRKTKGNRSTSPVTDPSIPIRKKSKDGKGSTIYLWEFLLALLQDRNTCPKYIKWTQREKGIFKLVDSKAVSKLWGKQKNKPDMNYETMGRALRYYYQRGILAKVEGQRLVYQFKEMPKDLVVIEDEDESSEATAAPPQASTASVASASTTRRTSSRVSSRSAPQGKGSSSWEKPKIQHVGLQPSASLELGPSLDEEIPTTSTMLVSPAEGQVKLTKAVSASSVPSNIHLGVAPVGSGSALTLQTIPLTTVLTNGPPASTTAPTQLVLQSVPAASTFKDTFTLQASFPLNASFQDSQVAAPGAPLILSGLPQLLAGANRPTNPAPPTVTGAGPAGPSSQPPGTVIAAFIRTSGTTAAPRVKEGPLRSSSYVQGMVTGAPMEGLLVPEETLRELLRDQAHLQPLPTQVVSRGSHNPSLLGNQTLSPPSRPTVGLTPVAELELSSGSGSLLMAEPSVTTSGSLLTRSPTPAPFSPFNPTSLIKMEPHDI
Chain of ELF1 (P32519 whole entry): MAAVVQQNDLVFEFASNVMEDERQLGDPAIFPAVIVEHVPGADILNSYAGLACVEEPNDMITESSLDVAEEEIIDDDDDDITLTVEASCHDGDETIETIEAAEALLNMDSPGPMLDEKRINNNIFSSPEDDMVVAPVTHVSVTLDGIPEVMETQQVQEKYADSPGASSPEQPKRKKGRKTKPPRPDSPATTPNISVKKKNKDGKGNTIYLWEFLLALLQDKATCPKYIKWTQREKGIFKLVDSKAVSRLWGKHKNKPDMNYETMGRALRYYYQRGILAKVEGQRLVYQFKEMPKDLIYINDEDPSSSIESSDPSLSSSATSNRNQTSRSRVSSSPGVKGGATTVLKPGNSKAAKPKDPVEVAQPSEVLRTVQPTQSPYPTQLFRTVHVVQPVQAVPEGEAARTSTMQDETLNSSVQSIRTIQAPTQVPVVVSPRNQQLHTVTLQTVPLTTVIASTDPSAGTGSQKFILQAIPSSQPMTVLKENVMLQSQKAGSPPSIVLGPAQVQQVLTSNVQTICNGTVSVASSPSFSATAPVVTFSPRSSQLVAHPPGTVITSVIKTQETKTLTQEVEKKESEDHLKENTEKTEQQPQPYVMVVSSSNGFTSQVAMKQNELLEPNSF

Turning to ACCTCC, the binding signal was 1.38 fold enrichment (6-mer frequency, TF over GST control) in experiment [1]; 1.42 fold enrichment (6-mer frequency, TF over GST control) in experiment [2]; 1.43 fold enrichment (6-mer frequency, TF over GST control) in experiment [3]; 1.36 fold enrichment (6-mer frequency, TF over GST control) in [4]; 1.44 fold enrichment (6-mer frequency, TF over GST control) in [5]; 1.31 fold enrichment (6-mer frequency, TF over GST control) in [6]. Besides, the binding signal in [7] is 1.31 fold enrichment (6-mer frequency, TF over GST control); in [8], 1.4 fold enrichment (6-mer frequency, TF over GST control); in experiment [9] it was 1.46 fold enrichment (6-mer frequency, TF over GST control); in experiment [10], 1.42 fold enrichment (6-mer frequency, TF over GST control); in experiment [11], 1.43 fold enrichment (6-mer frequency, TF over GST control); in experiment [12], 1.11 fold enrichment (6-mer frequency, TF over GST control). The binding signal in experiment [13] was 1.45 fold enrichment (6-mer frequency, TF over GST control); in [14], 1.44 fold enrichment (6-mer frequency, TF over GST control); in experiment [15], 1.45 fold enrichment (6-mer frequency, TF over GST control); in experiment [16], 1.4 fold enrichment (6-mer frequency, TF over GST control); in [17] it was 1.14 fold enrichment (6-mer frequency, TF over GST control); in experiment [18] it was 1.08 fold enrichment (6-mer frequency, TF over GST control). The binding signal in experiment [19] was 1.4 fold enrichment (6-mer frequency, TF over GST control).
